Compound activity (PubChem)
MITF TRPM1 HTS – activators of MITF-driven TRPM1 promoter reporter, primary screen, cell-based, SK-MEL-5, luciferase, single point; SK-MEL-5 TRPM1-promoter luciferase, 24 h; % of positive control, neutral wells = 0; activation, % at 12.5 µM; hit rate 0.75% among 300,000; AID 588334, 2011;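 active means mean activation of at least 80% with every replicate also reaching 80%; inconclusive means mean reaches 80% but some replicate falls short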;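 further: 0% = neutral control wells and 100% = parthenolide positive control wells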
esBAF inh – Bmi1 luciferase reporter increase in mESCs, primary screen, esBAF inhibitor project, mouse ES cells, Bmi1 luciferase knock-in, single point. 24 h; 100% = twice the neutral-well signal. reporter increase, % at 12.5 µM. hit rate 2% among 350,000. AID 602393, 2012; in the data active means activation above about 40%; inconclusive means no clear call, values can overlap the other calls;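 further: 0% = median of the plate's neutral control wells and 100% = double that signal; a rise in the Bmi1 reporter signal indicates esBAF inhibition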
Rtt109 Vps75 – inhibitors of C. albicans Rtt109/Vps75 HAT, primary screen, biochemical, ThioGlo CoA-SH fluorescence, plate reader. Histone acetyltransferase RTT109 (Candida albicans (strain SC5314 / ATCC MYA-2876)), …. purified Rtt109/Vps75, 4 h. inhibition, % at 34.9 µM. hit rate 0.16% among 330,000. AID 540336, 2011;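 active means inhibition of at least 50% in every replicate; inconclusive means best replicate reaches 50% inhibition but some replicates fall short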
Target sequence (Q5AAJ8 whole entry, looked up): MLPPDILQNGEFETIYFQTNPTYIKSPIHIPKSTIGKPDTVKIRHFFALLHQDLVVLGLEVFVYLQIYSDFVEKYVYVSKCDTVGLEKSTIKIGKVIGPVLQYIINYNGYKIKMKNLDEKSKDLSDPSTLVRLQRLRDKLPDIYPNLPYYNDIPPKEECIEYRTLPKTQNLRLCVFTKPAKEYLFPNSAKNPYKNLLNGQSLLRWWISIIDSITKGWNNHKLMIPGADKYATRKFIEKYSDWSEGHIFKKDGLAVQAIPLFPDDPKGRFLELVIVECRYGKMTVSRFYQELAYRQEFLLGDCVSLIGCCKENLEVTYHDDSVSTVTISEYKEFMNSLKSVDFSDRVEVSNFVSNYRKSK
C2C12 statin – suppressors of statin myotoxicity in C2C12 myotubes, primary screen, cell-based, single point, plate reader | rescue of ATP level, % at 7.49 µM | hit rate 0.78% among 330,000 | C2C12 myotubes + simvastatin, ATP luminescence, 48 h; scaled: DMSO 0, geranylgeraniol control 100;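 active means mean ATP rescue above about 67%, or every replicate alone reaching that limit, limit read from the data, passing the limit was not always enough; inconclusive means no clear call, values can overlap the other calls; inactive means mean under the limit and some replicate under it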;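 further: myotubes were challenged with 10 µM simvastatin during compound exposure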
Wnt act – Wnt/beta-catenin pathway activators, primary screen, cell-based, plate reader, single point; hit rate 1.2% among 300,000; activation, % at 9.35 µM; Wnt/beta-catenin reporter cell assay, activator; in the data active means activation above about 30%, passing the limit was not always enough; inconclusive means no clear call, values can overlap the other calls;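 further: 0% = neutral control wells and 100% = positive control wells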
Starred values were filed as active, the others as inactive; ? = inconclusive; . = no result given. Hits are enriched below; roughly 3.1% of the tested compounds scored in any of these assays.

SMILES | MITF TRPM1 HTS | esBAF inh | Rtt109 Vps75 | C2C12 statin | Wnt act
C[C@@H]1CN([C@H](C)CO)C(=O)c2cc(NC(=O)Cc3ccccc3)ccc2O[C@@H](C)CCCCO[C@H]1CN(C)S(=O)(=O)c1ccc(Cl)cc1 | . | 5 | . | . | .
O=C(Nc1ccccc1)c1cc(-c2ccccc2Cl)no1 | 56 | 56* | 3 | . | 27
O=C(Nc1ccccc1C(=O)O)c1ccc(NC(=O)C2CC2)cc1 | 4 | -10 | 4 | -4 | 4
CC(=O)Nc1nnc(SCC(=O)c2ccc(F)cc2)s1 | 17 | 4 | 7 | 1 | 5
Nc1c(C(=O)Nc2nc3ccccc3s2)sc2nc(-c3cccs3)ccc12 | -67 | -13 | -14 | -349 | 2
CC(C)Oc1cccc(C(=O)Nc2ccc(Br)cc2F)c1 | 101* | . | 7 | . | -2
Clc1cccc(CNc2ccn3nc(-c4ccccc4)cc3n2)c1 | . | 50* | . | 10 | 5
C[C@@H]1CN([C@@H](C)CO)C(=O)c2cc(NC(=O)Cc3ccccc3)ccc2O[C@@H](C)CCCCO[C@H]1CN(C)C(=O)c1ccccc1 | . | 1 | . | . | .
C[C@@H]1CN([C@@H](C)CO)S(=O)(=O)c2ccc(C3=CCCCC3)cc2O[C@@H]1CN(C)Cc1ccccn1 | . | 3 | . | -156 | .
Cc1cc(NC(=O)c2ccc(Cl)cc2)no1 | 106* | 24 | 16 | 0 | 27
Cc1ccc2[nH]cc(CCNC(=O)CN3C(=O)c4ccccc4C3=O)c2c1 | -10 | -4 | 4 | 3 | -1
C[C@@H]1CN([C@@H](C)CO)C(=O)Cc2cc(NC(=O)Cc3cn(C)c4ccccc34)ccc2O[C@@H]1CN(C)CC1CC1 | . | 4 | . | 12 | .
CCN(CC)C(=O)c1cc(-c2ccc(Br)cc2)on1 | ? | 75* | 10 | -4 | .
COCC(=O)Nc1ccc2c(c1)[C@H]1C[C@H](CC(=O)NCc3ccccc3)O[C@@H](CO)[C@H]1O2 | . | 3 | . | -5 | .
Cc1ccc(-c2csc(N3C(=N)SCC3=O)n2)cc1 | . | . | . | . | 50*
Cc1cc2ncn(CCOc3ccccc3)c2cc1C | 56 | 83* | 0 | 3 | .
O=C(C[C@@H]1CC[C@H](NC(=O)CN2CCOCC2)[C@@H](CO)O1)NC1CCCCC1 | . | -5 | . | -10 | .
Cc1cccc2sc(N(CCCN(C)C)C(=O)CCc3ccccc3)nc12 | -30 | . | 58* | . | -15
COc1ccc(Cn2nnc(C(=O)Nc3ccc(F)cc3)c2N)cc1 | 13 | 9 | 0 | 5 | 3
C[C@@H]1CN([C@@H](C)CO)C(=O)c2cc(NC(=O)c3ccccc3)ccc2O[C@@H](C)CCCCO[C@@H]1CN(C)S(=O)(=O)c1cccs1 | . | 0 | . | . | .
COc1ccccc1C(c1nnnn1Cc1ccccc1)N1CCN(C2CCCC2)CC1 (stereo not given) | 1 | -3 | -6 | -6 | -4
Cc1cccc(-n2cnc3cc(C(=O)N4CCCCC4)ccc32)c1 | 27 | 44* | 2 | . | 11
C[C@@H]1CN([C@@H](C)CO)C(=O)c2cc(C3=CCCC3)cnc2O[C@@H]1CN(C)Cc1ccc(C(=O)O)cc1 | . | -5 | . | 22 | .
O=S(=O)(N/N=C\c1ccc(-c2ccccc2Cl)o1)c1ccccc1 | -12 | -9 | 0 | 118* | .
C[C@@H]1CN([C@H](C)CO)C(=O)Cc2cc(NS(=O)(=O)c3cccs3)ccc2O[C@H]1CN(C)Cc1ccncc1 | . | -7 | . | 2 | .
SMILES | MITF TRPM1 HTS | esBAF inh | Rtt109 Vps75 | C2C12 statin | Wnt act
Cc1nn(C)cc1[C@@H]1C[C@H]2CN(Cc3cccc(Cl)c3)C(=O)[C@]23CCCN13 | -15 | . | 53* | . | 6
O=Cc1c(-c2ccc(Cl)cc2)oc2ccc(O)cc12 | . | ? | . | 16 | 84*
CC(C)NC(=O)N(C)C[C@H]1OCCCC[C@H](C)Oc2ccc(NS(=O)(=O)c3ccc(Cl)cc3)cc2C(=O)N([C@@H](C)CO)C[C@@H]1C | . | -3 | . | . | .
COc1ccc2nc(-c3ccccc3)[nH]c(=O)c2c1 | 34 | 44* | -6 | -1 | 3
COc1ccc(NC(=S)Nc2ccc3nccnc3c2)cc1 | 88* | 65* | -3 | 1 | .
COc1ccc(S(=O)(=O)N(C)C[C@H]2OCCCC[C@H](C)Oc3ccc(NC(=O)C4CCCCC4)cc3C(=O)N([C@@H](C)CO)C[C@H]2C)cc1 | . | -2 | . | . | .
Cc1ccc(CN=C2Nc3ccccc3CS2)cc1 | . | -5 | 0 | . | 30
CN(C)/C=N/NC(=O)c1ccc(Cl)cc1 | -7 | . | -3 | . | -2
O=C(COC(=O)CNC(=O)c1ccc(Br)o1)Nc1ccc2c(c1)OCCO2 | -1 | -1 | -3 | 141* | .
